Here are results for 15 molecules from PubChem BioAssay.

Molecules are shown by their SMILES. A number with no mark means an inactive call. Records with an inconclusive call do not appear. The source made the active and inactive calls. Unless noted, no rule for the calls is given here.

The target of the first assay is ATP-dependent translocase ABCB1 (Homo sapiens) (UniProt P08183). The assay is described as follows: MDR1 (ABCB1) efflux transporter inhibition, cell-based (AID 377; in the data active = fluorescence slope change above about 50%). To be noted: MDR1-expressing cells, fluorescent substrate accumulation slope; hits give high values; concentration not given here.
Chain of ATP-dependent translocase ABCB1 (Homo sapiens) (P08183 whole entry, looked up): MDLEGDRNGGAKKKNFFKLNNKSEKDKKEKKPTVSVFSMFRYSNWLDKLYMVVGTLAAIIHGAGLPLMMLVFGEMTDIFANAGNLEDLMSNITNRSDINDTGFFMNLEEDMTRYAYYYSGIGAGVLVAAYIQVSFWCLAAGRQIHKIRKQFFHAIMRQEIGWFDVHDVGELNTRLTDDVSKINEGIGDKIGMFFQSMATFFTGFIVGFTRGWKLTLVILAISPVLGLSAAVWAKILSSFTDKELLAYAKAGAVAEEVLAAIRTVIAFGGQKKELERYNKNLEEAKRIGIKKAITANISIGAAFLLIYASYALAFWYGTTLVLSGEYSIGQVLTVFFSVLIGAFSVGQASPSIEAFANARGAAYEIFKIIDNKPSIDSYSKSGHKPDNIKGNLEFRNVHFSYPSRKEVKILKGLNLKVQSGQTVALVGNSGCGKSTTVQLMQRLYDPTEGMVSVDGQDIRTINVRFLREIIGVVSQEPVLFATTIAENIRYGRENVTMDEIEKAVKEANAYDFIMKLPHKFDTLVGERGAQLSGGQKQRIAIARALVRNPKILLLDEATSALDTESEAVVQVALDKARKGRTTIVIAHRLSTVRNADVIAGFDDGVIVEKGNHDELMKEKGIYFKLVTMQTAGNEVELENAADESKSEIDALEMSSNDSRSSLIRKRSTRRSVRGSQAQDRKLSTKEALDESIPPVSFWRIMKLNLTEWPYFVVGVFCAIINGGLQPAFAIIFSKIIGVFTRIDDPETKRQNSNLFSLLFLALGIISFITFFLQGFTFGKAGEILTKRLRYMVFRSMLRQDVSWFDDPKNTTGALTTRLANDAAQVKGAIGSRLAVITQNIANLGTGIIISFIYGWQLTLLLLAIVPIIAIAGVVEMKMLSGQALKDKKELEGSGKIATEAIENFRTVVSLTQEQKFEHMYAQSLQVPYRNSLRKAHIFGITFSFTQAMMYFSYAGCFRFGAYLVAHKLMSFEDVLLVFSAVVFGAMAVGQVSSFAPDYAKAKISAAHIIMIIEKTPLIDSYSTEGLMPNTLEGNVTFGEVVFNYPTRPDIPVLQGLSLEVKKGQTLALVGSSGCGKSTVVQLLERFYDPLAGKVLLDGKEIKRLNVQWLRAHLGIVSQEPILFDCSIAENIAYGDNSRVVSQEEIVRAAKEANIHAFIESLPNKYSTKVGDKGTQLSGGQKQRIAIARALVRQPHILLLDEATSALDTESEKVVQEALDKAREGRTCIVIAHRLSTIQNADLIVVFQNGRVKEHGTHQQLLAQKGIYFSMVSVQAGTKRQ
In the case of `COc1ccc(CN2CCNCC2)c(OC)c1OC`, the fluorescence slope change is 2.5%.
Take `Fc1ccc(C(OCCN2CCN(CCCc3ccccc3)CC2)c2ccc(F)cc2)cc1`: the fluorescence slope change is 119% (active).
Take `NCC1(CC(=O)O)CCCCC1`: the fluorescence slope change is 23.2%.

Test system in a further assay: not listed separately
The assay is described as follows: circadian clock period modulators, cell-based, LOPAC library, luminescence reporter (AID 2774).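 Also: values are relative to mean of DMSO wells on each plate.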 The conditions noted are these: circadian reporter cells, at 7 µM, actives lie on both sides.
On to `CC(=O)[C@H]1CC[C@H]2[C@@H]3CC[C@H]4C[C@H](O)CC[C@]4(C)[C@H]3C(=O)C[C@]12C`, for which the period change is -0.1 h.
Regarding `CCCN1CCC[C@@H]2Cc3nc(N)ncc3C[C@H]21`, the period change is -0.24 h.
Same read-out and setting: the same measure for `CCCCc1ccc(C(=O)O)nc1`: -0.03 h; for `Cc1ccc(S(=O)(=O)N[C@@H](CCCCN)C(=O)CCl)cc1`: 0 h.
Same read-out and setting: in the case of `c1ccc(C2CC2)c(OCC2=NCCN2)c1` it was -0.34 h.
Regarding `Fc1ccc(C(OCCN2CCN(CCCc3ccccc3)CC2)c2ccc(F)cc2)cc1`, the period change was -0.11 h.
Regarding `CC[N+](CC)(CC)CC`, the period change is 0.115 h.
As to `CCCCC/C=C\C/C=C\C/C=C\C/C=C\CCCC(=O)NCC(=O)O`, the period change was 0.15 h.
In the case of `C[C@]12CC[C@H](O)CC1=CC[C@@H]1[C@@H]2CC[C@]2(C)C(=O)CC[C@@H]12`, the period change is -0.175 h.
Still for that read-out and setting: the same measure for `NCC1(CC(=O)O)CCCCC1`: -0.07 h; for `O=C1NCN(c2ccccc2)C12CCN(CC1COc3ccccc3O1)CC2` (centres undefined): 0.005 h; for `N#CC(C#N)=Cc1ccc(O)c(O)c1`: -0.18 h.

Test system in the next assay: not listed separately
Kind of assay: hESC survival regulators, cell-based (AID 493140).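 Also: cells exposed to compounds for four days before counting.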 To be noted: human embryonic stem cell survival screen; hits give high values.
In the case of `CC(=O)[C@H]1CC[C@H]2[C@@H]3CC[C@H]4C[C@H](O)CC[C@]4(C)[C@H]3C(=O)C[C@]12C`, the survival was 20.1.
The same measure, in the same setting: in the case of `CC(C)c1c(CN(C)C(C)Cc2ccccc2)n(C)n(-c2ccccc2)c1=O` (centres undefined) it was 1.08; in that of `COc1ccc(CN2CCNCC2)c(OC)c1OC`, 5.83; in that of `COP(=O)(OC)C(O)C(Cl)(Cl)Cl` (centres undefined), 17.5.
In the case of `CCCCc1ccc(C(=O)O)nc1`, the survival is 6.17.
Same read-out and setting: the same measure for `Fc1ccc(C(OCCN2CCN(CCCc3ccccc3)CC2)c2ccc(F)cc2)cc1`: 2.08.
Still for that read-out and setting: in the case of `CCCCC/C=C\C/C=C\C/C=C\C/C=C\CCCC(=O)NCC(=O)O` it was 96.8; in that of `NCC1(CC(=O)O)CCCCC1`, 2.25.
On the same count and under the same terms, in the case of `N#CC(C#N)=Cc1ccc(O)c(O)c1` it was 57.1.
